Screening data from PubChem BioAssay.
Most compounds without a hit are left out; they make up all but 2.7% or so of the library.
IDE inh: inhibitors of human insulin-degrading enzyme in cells; AID 434962; HEK cells, FAbetaB cleavage, fluorescence polarization; inhibition, % at 5.59 µM; P14735; actives 0.41% (n = 320,000);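 active = percent inhibition above the average of all tested compounds plus 3 SD, set per screening campaign, cut at about 16% in these data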;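 note: IDE supplied by intact live HEK cells; FP after avidin binding of uncleaved biotin substrate so inhibition keeps polarization high; 0% = DMSO wells and 100% = 60 µM reference IDE inhibitor Ii1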
Target sequence (P14735 whole entry, looked up): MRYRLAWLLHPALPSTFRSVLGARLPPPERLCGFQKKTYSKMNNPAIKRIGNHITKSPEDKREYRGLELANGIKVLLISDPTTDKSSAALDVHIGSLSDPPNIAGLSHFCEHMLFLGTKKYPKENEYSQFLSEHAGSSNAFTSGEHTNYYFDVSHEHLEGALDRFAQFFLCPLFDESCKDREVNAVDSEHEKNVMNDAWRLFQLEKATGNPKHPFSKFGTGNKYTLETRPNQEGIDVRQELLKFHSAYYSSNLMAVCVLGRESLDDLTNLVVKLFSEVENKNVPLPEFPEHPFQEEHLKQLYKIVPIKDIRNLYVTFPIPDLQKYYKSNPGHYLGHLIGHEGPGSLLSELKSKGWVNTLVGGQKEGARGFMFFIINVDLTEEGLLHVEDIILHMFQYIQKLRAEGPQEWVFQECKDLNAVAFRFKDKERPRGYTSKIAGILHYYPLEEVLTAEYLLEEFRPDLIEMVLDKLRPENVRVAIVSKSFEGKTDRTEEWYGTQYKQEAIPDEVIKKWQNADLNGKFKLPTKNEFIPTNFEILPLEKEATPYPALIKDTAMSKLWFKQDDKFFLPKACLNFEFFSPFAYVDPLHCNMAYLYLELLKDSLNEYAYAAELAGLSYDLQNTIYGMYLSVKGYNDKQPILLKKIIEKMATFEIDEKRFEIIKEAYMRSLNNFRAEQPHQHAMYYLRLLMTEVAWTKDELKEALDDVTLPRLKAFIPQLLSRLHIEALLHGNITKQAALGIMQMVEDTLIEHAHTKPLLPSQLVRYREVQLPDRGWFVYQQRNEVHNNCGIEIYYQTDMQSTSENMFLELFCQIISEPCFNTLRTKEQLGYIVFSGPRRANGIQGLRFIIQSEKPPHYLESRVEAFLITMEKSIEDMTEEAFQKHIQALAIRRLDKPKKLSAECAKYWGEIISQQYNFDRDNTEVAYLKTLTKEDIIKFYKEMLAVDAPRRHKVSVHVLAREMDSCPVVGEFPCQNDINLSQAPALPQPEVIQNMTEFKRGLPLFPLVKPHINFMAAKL
ANO1 activ: mouse TMEM16A channel activation, primary screen; Q8BHY3; HEK293 TMEM16A/YFP-H148Q/I152L, iodide quench fluorescence; active compounds read low; AID 623877; actives 0.3% (n = 340,000); B-score at 10 µM;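 active = fluorescence-ratio B-score plate-corrected deviation score at least 3 library SD below zero, with starting fluorescence score within 5 deviations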;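 note: channel opened by trigger with iodide after compound preincubation; score built on the fluorescence ratio of max minus min over baseline; more negative score means more quench and so TMEM16A activation or potentiation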
IDE act: IDE (human) activation, cell-based; P14735; HEK cells, FAbeta-B cleavage, fluorescence polarization; 0% vehicle, 100% cell-free pure enzyme wells; activation, % at 5.96 µM; actives 0.073% (n = 340,000); AID 493087;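 active = activation above the mean of all tested compounds plus 3 SD, set per screening campaign, cut at about 17% in these data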
CHT inh: human CHT choline transport inhibition; Q9GZV3; CHT-expressing cells, membrane potential dye, choline response; active compounds read low; B-score at 10 µM; actives 0.86% (n = 310,000);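 active = B-score over 3 SD under the library average, and starting fluorescence ratio not unusually high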;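 note: choline stimulus applied at its EC90 after an EC20 pre-addition; B-score computed on integrated fluorescence ratio after choline addition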
CHT PAM: allosteric activators of human choline transporter CHT | Q9GZV3 | CHT-expressing cells, membrane potential dye, choline EC20; active compounds read high; LV-AA mutant CHT in HEK293 cells | AID 488977 | actives 0.49% (n = 310,000) | B-score at 10 µM;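 active = initial fluorescence not abnormally high and integrated response B-score, plate-corrected, over 3 SD above library mean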
ANO1 block: blocks the mouse calcium-activated chloride channel TMEM16A; AID 588511; Q8BHY3; normalized B-score (activity score, 25-100; higher = stronger inhibition) at 10 µM; actives 1.2% (n = 310,000); HEK293 TMEM16A/YFP iodide influx fluorescence, ionomycin;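 active = ratio plate-corrected score three or more library SD toward inhibition, starting fluorescence score within five deviations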;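 note: score derived from kinetic fluorescence span divided by baseline fluorescence per well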
CHT act confirm: confirmation of human choline transporter (CHT) activators; CHT-expressing cells, membrane potential dye fluorescence (FDSS); % of choline EC20–EC90 response window; HEK293 expressing CHT LV-AA mutant; choline added at its EC20; AID 504833; shares compounds with CHT PAM; actives 91% (n = 2,500); activation, % at 10 µM;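 active = primary screen active, with duplicate mean activation above negative control mean plus 3 SD, cut at about 11% in these data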
HEK293 MP dye: activity in parental HEK293 cells lacking CHT. shares compounds with CHT PAM. membrane potential dye fluorescence (FDSS); measured after EC20 choline addition. ratio readout change at 10 µM, hits read low. actives 62% (n = 2,500). AID 623908;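 active = duplicate-averaged ratio beyond 3 SD from buffer wells, up or down, though filed actives are nearly all decreases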
Active calls of the source: *; i = inactive; · = not tested or not shown.

SMILES	IDE inh	ANO1 activ	IDE act	CHT inh	CHT PAM	ANO1 block	CHT act confirm	HEK293 MP dye
COc1ccc(NC(=O)CN2C(=O)NC(C)(C3CC3)C2=O)cc1S(=O)(=O)N1CCOCC1 (centres undefined)	-6	i	0	·	·	·	·	·
O=C(NN1C(=O)/C(=C/C=C/c2ccco2)SC1=S)c1ccncc1	2	i	·	i	i	i	·	·
Cc1cc(C(=O)CCC(=O)N(C)CC(=O)Nc2c(Cl)cccc2Cl)c(C)s1	7	i	0	i	i	i	·	·
CCCCOC(=O)C1=C(C)Nc2ncnn2C1c1ccc(OC)c(OC)c1 (centres undefined)	-2	i	3	i	i	i	·	·
O=C(NCCO)c1ccc2c3n(nc2c1)-c1ccc(Cl)cc1CO3	8	i	3	i	8.6*	i	20*	-23*
O=S(=O)(NC1CC1)c1ccc(Br)cc1N1CCC[C@H]1CO	·	·	-1	·	·	·	·	·
COc1ccc(C[C@H]2CN3C(=NC[C@@H]3Cc3ccccc3)N2CCNC(=O)CCC2CCCCC2)cc1	1	i	13	i	9.6*	i	20*	i
CCC(CC)c1nnc(NC(=O)c2nc3nc(C)cc(C)n3n2)s1	4	i	3	i	7.3*	i	30*	-31*
COc1ccc(Nc2nccc3c2ncn3C)cc1	2	i	7	i	i	i	61*	-56*
CCn1cc(C(=O)N2CCCC2)c(=O)c2cc(S(=O)(=O)N3CC(C)CC(C)C3)ccc21 (centres undefined)	-3	i	-2	i	i	i	·	·
Cc1cccc2sc(NNC(=O)c3cc(=O)c4ccccc4o3)nc12	1	i	6	i	i	i	·	·
CN1CCN(c2ccc(Cl)cc2NC(=O)C2COc3ccccc3O2)CC1 (centres undefined)	-3	i	6	i	i	i	0	i
CCOC(=O)C1(CCOc2ccccc2)CCN(Cc2cc(OC)ccc2OC)CC1	-1	i	5	i	i	i	30*	i
O=C(O)CCCNc1cc(N2CCC3(CC2)OCCO3)c2noc3c2c1C(=O)c1ccccc1-3	-5	·	·	i	i	i	·	·
Cc1ccc(CNC(=O)c2cccc(OCc3c(C)noc3C)c2)cc1	-2	i	4	i	i	i	·	·
CCOC(=O)c1oc2nc(C(C)C)c3c(c2c1N)CC(C)(C)OC3	·	i	2	·	·	·	·	·
CCCCCn1c(CN2CCN(C(=O)OCC)CC2)nc2c1c(=O)n(C)c(=O)n2C	-4	i	-2	i	i	i	·	·
Cc1cc(N2CCN(C)CC2)nc2ccc(NC(=S)N3CCN(c4cccc(Cl)c4)CC3)cc12	3	i	6	i	i	i	·	·
Cn1ccc2cc(-c3csc(N4CCC(C(N)=O)CC4)n3)ccc21	2	i	4	·	·	·	·	·
Cc1ccn2cc(CCNS(=O)(=O)c3ccc4c(c3)OCCO4)nc2c1	3	i	4	i	i	i	25*	i
COc1ccc(C(CCNCc2ccc(OC(C)C)cc2)c2ccccc2OC)cc1 (centres undefined)	4	i	3	i	6.7*	25*	14*	i
COC(=O)c1ccc(/C=C/C(=O)OCC(=O)NCc2cccs2)cc1	2	i	-1	·	·	·	·	·
Cc1ccc(-c2c(C)n([O-])c3c([n+]2=O)CCCC3)cc1	1	i	4	i	i	i	·	·
Cc1cccnc1NC(=O)/C=C/c1ccc2c(c1)OCO2	2	i	-4	i	i	i	44*	-40*
CCCc1cc(-c2n[nH]c(=S)n2CC)cs1	8	i	2	i	i	i	·	·
SMILES	IDE inh	ANO1 activ	IDE act	CHT inh	CHT PAM	ANO1 block	CHT act confirm	HEK293 MP dye
CCCOc1ccc(-c2c(C(=O)N/N=C(\C)c3cccnc3)nnn2-c2nonc2N)cc1	2	i	5	i	i	i	·	·
CN1CCN(CCCn2cnc3c(=O)oc4ccccc4c32)CC1	-1	i	5	i	9.4*	i	66*	-67*
O=C(C1CCN(S(=O)(=O)c2ccc(Cl)cc2)CC1)N1CCN(c2ccccn2)CC1	-2	i	2	·	·	·	·	·
COc1ccc(C(=O)c2ccc(Cl)cc2)c(OC)c1OC	·	i	1	·	·	·	·	·
CCCCn1c(N)c(-c2nc3ccccc3o2)c2c([N+](=O)[O-])nn(C)c(=O)c21	-2	i	6	i	i	i	·	·
CC(C)(CN1CCN(Cc2ccccc2)CC1)NS(=O)(=O)c1ccc(Cl)cc1	6	i	-1	i	9*	i	21*	i
CC(NC(=O)CN(C)Cc1ccc(Br)cc1)c1ccccc1 (centres undefined)	-1	i	-4	i	8*	i	17*	i
O=[N+]([O-])c1ccc2nc(-c3cccnc3)[nH]c2c1	-1	i	4	i	i	i	52*	-54*
Cc1cc(NCCCn2ccnc2)n2nc(-c3ccc(F)cc3)cc2n1	4	i	1	i	8*	i	42*	-71*
CN(C)c1cc[n+](CC(=O)Nc2ccc([N+](=O)[O-])cc2Cl)cc1	-1	i	2	i	6.5*	i	5	-33*
COc1ccc2c(c1)c(C(=O)CN1CCCCC1)c(C)n2C	-5	i	3	i	i	i	44*	-51*
COc1ccc(C(c2nnnn2Cc2cccs2)N2CCN(c3ccccc3F)CC2)cc1 (centres undefined)	14	i	0	i	i	i	31*	i
CCOC(=O)Cn1c2c(c(=N)c3c1CCC3)CCC2	4	i	-1	i	i	i	23*	-48*
